PubChem BioAssay (NCI)
The panel holds about 79,000 compounds, 15% with a hit somewhere; the sample as a whole holds those more often. Calls of active or inactive are those of the source. No stated cut-off is given here; in the data, active means growth inhibition above about 70%; inactive means the rest.

What was measured:
[1] = NCI Yeast Anticancer Drug Screen. Data for the rad50 strain (AID 155);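 further: 0% = growth of vehicle-only cultures of the same strain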; details: S. cerevisiae rad50 strain growth inhibition, hits give high values
In short: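 Readout: growth inhibition relative to vehicle-treated cultures. Compound exposure was carried out in a genetically defined yeast strain deficient in DNA damage repair.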

[2] = NCI Yeast Anticancer Drug Screen. Data for the mec2-1 strain (AID 157); details: S. cerevisiae mec2-1 strain, hits give high values
In short: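 Each compound was tested on mec2-1 yeast, a strain altered in DNA damage repair or cell cycle control. Growth inhibition is reported relative to vehicle.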

[3] = NCI Yeast Anticancer Drug Screen. Data for the sgs1 mgt1 strain (AID 161);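 further: 0% = growth of cultures given vehicle only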; details: S. cerevisiae sgs1 mgt1 strain, hits give high values
In short: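 Inhibition of yeast growth, normalised to vehicle-treated controls, is reported for a strain bearing genetic alterations in DNA damage repair.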

[4] = NCI Yeast Anticancer Drug Screen. Data for the cln2 rad14 strain (AID 165);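 further: 0% = growth equal to vehicle treated cultures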; details: S. cerevisiae cln2 rad14 strain, hits give high values
In short: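 Test compounds were added to cln2 rad14 yeast cultures; inhibition of growth was then determined by comparison with vehicle treatment.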

[5] = NCI Yeast Anticancer Drug Screen. Data for the bub3 strain (AID 167); details: S. cerevisiae bub3 mutant strain, hits give high values
In short: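 Readout: yeast growth inhibition, expressed relative to vehicle-only wells. The test organism is a mutant strain from a panel with lesions in DNA repair or checkpoint genes.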

[6] = NCI Yeast Anticancer Drug Screen. Data for the mlh1 rad18 strain (AID 175); details: S. cerevisiae mlh1 rad18 strain growth inhibition, hits give high values
In short: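 Inhibition values reflect reduced growth of mutant yeast versus vehicle-treated controls following compound exposure; the mutations affect DNA damage repair.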

[7] = at 5.0 µM (retest, dose inferred, filed as 0.5)
[8] = at 50.0 µM (retest, dose inferred, filed as 5.0)

Measured: growth inhibition

N#CC(O)C(Br)(Br)Br (stereo not given)
inactive: [1]; [7] -3% | [1]; [8] 61% | [2]; [7] -3% | [2]; [8] 38% | [3]; [7] -4% | [3]; [8] 46% | [4]; [7] 6% | [4]; [8] 18% | [4]; at 50.0 µM 21.9% | [5]; [7] -1% | [5]; [8] 69% | [6]; [7] 1%
active: [1]; at 50.0 µM 82.7% | [2]; at 50.0 µM 74.3% | [3]; at 50.0 µM 83.3% | [5]; at 50.0 µM 84.7% | [6]; [8] 72% | [6]; at 50.0 µM 86%

O=C(O)/C=C/C(=O)Nc1cccc2c1C(=O)c1ccccc1-2
inactive: [1]; [7] 18% | [2]; [7] -18% | [3]; [7] 35% | [4]; [7] 8% | [5]; [7] 17% | [6]; [7] 34%
active: [1]; [8] 89% | [1]; at 50.0 µM 92.3% | [2]; [8] 93% | [2]; at 50.0 µM 97.9% | [3]; [8] 95% | [3]; at 50.0 µM 97.3% | [4]; [8] 96% | [4]; at 50.0 µM 89.7% | [5]; [8] 93% | [5]; at 50.0 µM 95.9% | [6]; [8] 97% | [6]; at 50.0 µM 96.1%

O=C(Cc1ccc(C2=NCCN2)cc1[N+](=O)[O-])c1ccc(C2=NCCN2)cc1
active: [1]; [8] 73% | [2]; at 50.0 µM 89.6% | [5]; [8] 71%
inactive: [1]; [7] -3% | [1]; at 50.0 µM 49.2% | [2]; [7] -7% | [2]; [8] 35% | [3]; [7] 0% | [3]; [8] 55% | [3]; at 50.0 µM 26.8% | [4]; [7] -5% | [4]; [8] 16% | [4]; at 50.0 µM 25% | [5]; [7] -8% | [5]; at 50.0 µM 49.3% | [6]; [7] -5% | [6]; [8] 68% | [6]; at 50.0 µM 68.7%

CC1(C)CC(=O)C2=C(C1)OC1=C(C(=O)CC(C)(C)C1)C2CC(c1ccccc1)c1ccc(O)c(O)c1O (stereo not given)
active: [1]; at 50.0 µM 72.2%
inactive: [1]; [7] 22% | [1]; [8] 30% | [2]; [7] 6% | [2]; [8] -8% | [2]; at 50.0 µM 22.8% | [3]; [7] 9% | [3]; [8] 2% | [3]; at 50.0 µM 48.3% | [4]; [7] 5% | [4]; [8] 18% | [4]; at 50.0 µM 28.2% | [5]; [7] -11% | [5]; [8] -23% | [5]; at 50.0 µM 36% | [6]; [7] 30% | [6]; [8] 10% | [6]; at 50.0 µM 56%

COC(=O)c1cc2c(oc1=O)-c1ccccc1N(C=O)C2
inactive: [1]; [7] -3% | [1]; [8] -8% | [1]; at 50.0 µM 0.3% | [2]; [7] -9% | [2]; [8] -11% | [2]; at 50.0 µM -8.75% | [3]; [7] -13% | [3]; [8] -11% | [3]; at 50.0 µM 11.4% | [4]; [7] -11% | [4]; [8] -9% | [4]; at 50.0 µM -55.8% | [5]; [7] -16% | [5]; [8] -24% | [5]; at 50.0 µM -35.1% | [6]; [7] 0% | [6]; [8] -21% | [6]; at 50.0 µM 2.1%

NC(=S)N/N=C/c1ccc([N+](=O)[O-])o1
active: [6]; at 50.0 µM 75.3%
inactive: [1]; [7] 11% | [1]; [8] 27% | [1]; at 50.0 µM 66% | [2]; [7] 3% | [2]; [8] 14% | [2]; at 50.0 µM 43.7% | [3]; [7] 4% | [3]; [8] 24% | [3]; at 50.0 µM 65.2% | [4]; [7] -3% | [4]; [8] 2% | [4]; at 50.0 µM 13.7% | [5]; [7] 10% | [5]; [8] 45% | [5]; at 50.0 µM 24.2% | [6]; [7] 13% | [6]; [8] 43%

CCOC(=O)C(Br)C(Br)c1cccc(Cl)c1 (stereo not given)
inactive: [1]; [7] 53% | [2]; [7] 64% | [4]; [7] 31% | [5]; [7] 57%
active: [1]; [8] 99% | [1]; at 50.0 µM 99.5% | [2]; [8] 99% | [2]; at 50.0 µM 99.7% | [3]; [7] 84% | [3]; [8] 99% | [3]; at 50.0 µM 99.8% | [4]; [8] 99% | [4]; at 50.0 µM 99.4% | [5]; [8] 99% | [5]; at 50.0 µM 99.8% | [6]; [7] 84% | [6]; [8] 99% | [6]; at 50.0 µM 99.5%

Cc1cc(N(CCOS(C)(=O)=O)CCOS(C)(=O)=O)ccc1C=Nc1ccccc1C(=O)O
inactive: [1]; [7] 7% | [2]; [7] 15% | [2]; [8] 66% | [3]; [7] 4% | [3]; [8] 62% | [4]; [7] 4% | [4]; [8] 57% | [4]; at 50.0 µM 68.2% | [5]; [7] -2% | [5]; [8] 31% | [5]; at 50.0 µM 38.5% | [6]; [7] 28%
active: [1]; [8] 76% | [1]; at 50.0 µM 83.5% | [2]; at 50.0 µM 74.3% | [3]; at 50.0 µM 79.8% | [6]; [8] 91% | [6]; at 50.0 µM 95.1%

CC(C)c1ccc(/C=C(\NC(=O)c2ccccc2)c2nc3ccccc3[nH]2)cc1
inactive: [1]; [7] -2% | [1]; [8] 60% | [2]; [7] -27% | [2]; [8] 53% | [3]; [7] -2% | [3]; [8] 67% | [3]; at 50.0 µM 56.5% | [4]; [7] -7% | [4]; [8] 49% | [5]; [7] 6% | [6]; [7] -3% | [6]; [8] 62%
active: [1]; at 50.0 µM 71.2% | [2]; at 50.0 µM 86.1% | [4]; at 50.0 µM 80.4% | [5]; [8] 71% | [5]; at 50.0 µM 88% | [6]; at 50.0 µM 93.3%

Oc1cc(Br)cc2cc(Cl)cnc12
active: [1]; [7] 99% | [1]; [8] 89% | [1]; at 50.0 µM 84.5% | [2]; [7] 97% | [2]; [8] 87% | [2]; at 50.0 µM 84.5% | [3]; [7] 98% | [3]; [8] 93% | [3]; at 50.0 µM 79.8% | [4]; [7] 98% | [4]; [8] 88% | [4]; at 50.0 µM 80% | [5]; [7] 98% | [5]; [8] 86% | [5]; at 50.0 µM 83.1% | [6]; [7] 98% | [6]; [8] 81% | [6]; at 50.0 µM 75.5%
